Measurements taken from PubChem BioAssay AID1745849 (National Center for Advancing Translational Sciences (NCATS), 2022).
In all, about 2,100 compounds went through this assay and about 320 (15%) were called active. Not shown: some 52% with an inconclusive outcome. The list shows a part of the results. Unmarked numbers belong to inactive results. The call rests on the fitted dose curve; in most records, active means well fitted cell-killing curve with a large enough effect; inconclusive means small, poorly fitted or top-dose-only effect, or effect the other way; inactive means flat fitted curve, though single readings scatter.

test: Viability Counterscreen for CMV-Luciferase Assay of Inhibitors of ATXN expression; settings: HEK-293 CMV-luciferase cells viability, protease fluorescence, 24 h; activity change, negative = cytotoxicity: at the top concentration; further: nearly all actives have a fitted effect of over 55% in size
Procedure, shortened: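 Cells: HEK-293/CMV-luc in phenol-red-free DMEM, 2 hr settle. Cpd dose, 24 hr, 37 °C, 5% CO2. Viability: Gly-Phe-AFC 25 uM final, 30 min, fluor. Then SteadyGlo, 5 min RT, lumin.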
On the % scale 0 is the no-effect control and ±100 the full control effect; potency means the concentration at half of the fitted maximal effect.

| Structure (SMILES) | activity change, negative = cytotoxicity | Potency |
| --- | --- | --- |
| Cc1ccc(-c2ccc(/C=N/c3ncn[nH]3)o2)cc1Cl | -27.7% | – |
| COc1ccc2nc(C)cc(NCc3ccc(F)cc3)c2c1 | 29.7% | – |
| Cc1c(N=C2C=CC(=O)c3ccccc32)c(=O)n(-c2ccccc2)n1C | – | 28.2 µM (active) |
| N#C/C(=C/c1ccc(Sc2nc3ccccc3[nH]2)o1)c1cccc(F)c1 | -26.5% | – |
| CCCCn1c(N)c(S(=O)(=O)c2ccc(C)cc2)c2nc3ccccc3nc21 | -27% | – |
| NC(Cc1ccc(C(F)(F)F)cc1)c1csc(Nc2nccc(C(F)(F)F)n2)n1 (stereo not drawn) | -0.88% | – |
| COc1ccccc1/C=C1\SC(=S)N(CCC(=O)NC2=NCCS2)C1=O | -4.03% [at 57.5 µM] | – |
| CCCOc1ccc(C(=O)NC(=S)NNC(=O)c2c(-c3ccccc3)noc2C)cc1 | -3.9% | – |
| Cc1cc(C2=NNC(=NC3CC3)SC2)c(C)n1-c1ccccc1F | -27.9% | – |
| Cc1ccc2nc(NC(=O)CSCC(=O)OCC(=O)c3ccc(Br)cc3)sc2c1 | 16.3% [at 57.5 µM] | – |
| O=c1c2c(-c3ccccc3)csc2nc2c3ccccc3c(NCCN3CCOCC3)nn12 | -22% | – |
| Cc1onc(-c2c(F)cccc2Cl)c1C(=O)Nc1nnc(C(F)(F)F)s1 | -23.3% | – |
| C/C(=C\C(=O)c1ccc(Br)cc1)NNC(=O)c1ccc(O)cc1 | – | 12.6 µM (active) |
| N#C/C(=C\c1cccc([N+](=O)[O-])c1)C(=O)NCc1ccc(Cl)cc1 | – | 3.55 µM (active) |
| CCN(CC)CCCNc1nc2ccccc2c2nc(-c3ccncc3)nn12 | – | 15.8 µM (active) |
| COc1ccc2c(c1)[nH]c1c(=O)n(/N=C/C3C(C)C=C(C)CC3C)c(=O)[nH]c12 (stereo not drawn) | – | 20 µM (active) |
| O=C(N/N=C/c1cc(Br)ccc1O)c1ccncc1 | -12.8% | – |
| O=C(N/N=C/c1ccc([N+](=O)[O-])s1)c1ccccc1Br | – | 20 µM (active) |
| COC(=O)c1cc(Cl)ccc1NCC(N)c1ccccc1 (stereo not drawn) | -20.5% [at 57.5 µM] | – |
| O=C(c1ccc(S(=O)(=O)c2cccc(Cl)c2)c([N+](=O)[O-])c1)N1CCN(Cc2ccccc2)CC1 | – | 15.8 µM (active) |
| COc1ccc(C)cc1Nc1nc(N)c2cc(OC)c(OC)cc2n1 | -4.73% | – |
| COC(=O)COc1ccc(-c2nccc(-c3ccccn3)n2)cc1 | -6.76% | – |
| CCN(CC)CCNC1=NCCn2c1cc1cc(OC)ccc12 | -15.7% | – |
| Cc1cc(N2CCN(Cc3nc(-c4ccc(Cl)cc4)oc3C)CC2)cc(C)n1 | -23.3% [at 57.5 µM] | – |
| COC(=O)c1ccsc1NC(=O)CN1CCN(Cc2ccc3c(c2)OCO3)CC1 | 9.4% [at 57.5 µM] | – |
| COCCCNC1=C(Cl)C(=O)c2ccccc2C1=O | – | 25.1 µM (active) |

| Structure (SMILES) | activity change, negative = cytotoxicity | Potency |
| --- | --- | --- |
| Cc1cc(Br)ccc1NC(=O)c1cnc(N2CCN(c3ccccn3)CC2)c2ccccc12 | -2.71% | – |
| CCn1cc(C(=O)NCCCN2CCCC(C)C2)c(=O)c2cc(S(=O)(=O)N3CCc4ccccc4C3)ccc21 (stereo not drawn) | -21.9% [at 57.5 µM] | – |
| CC(C)(C)n1nnnc1C(c1cccs1)N(Cc1ccc(Cl)cc1)CC1CCCO1 (stereo not drawn) | -29.5% [at 57.5 µM] | – |
| COc1ccc(Nc2oc(COc3ccccc3OC)nc2C#N)cc1 | -11.6% | – |
| Cc1ccc2nc(-c3ccccc3)nn2c1 | 0.418% | – |
| Oc1ccc(Cl)cc1Sc1cc(Cl)ccc1O | – | 20 µM (active) |
| COc1cc(CNCc2ccncc2)cc(Br)c1OCc1ccccc1F | -8.06% | – |
| O=C(N/N=C/c1cc(Br)ccc1OC(=O)c1ccc(Br)cc1)c1ccncc1 | 10.1% [at 57.5 µM] | – |
| O=c1c(Cc2ccccc2)c(O)nc2n1CCS2 | -7.62% [at 57.5 µM] | – |
| COCCCn1c(-c2ccc(S(=O)(=O)N3CCOCC3)cc2)csc1=Nc1ccccc1 | 2.74% | – |
| CCOc1ccc(NC(=O)Nc2nnc(CC(=O)NCc3ccccc3)s2)cc1 | -18.3% [at 57.5 µM] | – |
| Cc1ccc(S(=O)(=O)/C(=C/Cl)NC(=O)c2ccccc2)cc1 | – | 17.8 µM (active) |
| Cc1cc(N/N=C\c2ccc(Br)cc2)nc(-n2nc(C)cc2C)n1 | -7.45% [at 57.5 µM] | – |
| Cc1ccccc1N1CCN(Cc2c[nH]c3ccccc23)CC1 | -24.1% [at 57.5 µM] | – |
| CC1CC2(C)Oc3ccccc3CC2C(C)C1CNCCCN(C)C (stereo not drawn) | – | 35.5 µM (active) |
| COc1ccc(CNC(=O)c2ccc(-c3cccnc3)c3ccoc23)cc1OC | -3.64% [at 57.5 µM] | – |
| COc1ccc(/C=C2\SC(=S)N(CCCC(=O)NNC(=O)c3ccccc3O)C2=O)cc1 | – | 20 µM (active) |
| Cc1ccc2nc(SCc3ccc([N+](=O)[O-])cc3)[nH]c2c1 | -7.46% | – |
| CCc1ccc(C(=O)NNC(=O)C2CCN(c3ncnc4sc(C)c(C)c34)CC2)cc1 | -11% | – |
| COc1cc(/C=C/c2ccc3cccc(O)c3n2)cc(OC)c1OC | -28.4% [at 57.5 µM] | – |
| CC(C)C[C@H](NC(=O)c1[nH]cnc1C(=O)Nc1ccc(CNC(=O)OC(C)(C)C)cc1)C(=O)OCc1ccccc1 | -11% | – |
| Cc1cc(C(=O)N/N=C/c2cc(Br)ccc2OC(=O)c2ccccc2)n[nH]1 | -6.81% | – |
| O=C(CN1C(=O)c2ccccc2S1(=O)=O)Nc1ncc(Cl)cc1Cl | -8.53% | – |
| NC(=O)c1cccc(-c2ccnc3c2CC(C(=O)Nc2cccc(C(F)(F)F)c2)O3)c1 (stereo not drawn) | -20.1% | – |
| CCCCC(=O)NC(c1ccco1)c1cc(Cl)c2cccnc2c1O (stereo not drawn) | 12.6% [at 57.5 µM] | – |
| O=C(Nc1ccc2c(c1)CCC2)C1CCN(c2c3c(nc4ncnn24)CCC3)CC1 | -4.4% [at 57.5 µM] | – |

| Structure (SMILES) | activity change, negative = cytotoxicity | Potency |
| --- | --- | --- |
| COC(=O)c1c(NC(=O)/C=C/C(=O)O)sc(C)c1-c1ccc(C(C)C)cc1 | – | 20 µM (active) |
| CCCCOc1ccc(NC2=NC3(CCCC3)N=C(N)N2)cc1 | -9.06% [at 57.5 µM] | – |
| O=C(CN1C(=O)c2ccccc2S1(=O)=O)N1CCc2ccccc21 | 2.08% | – |
| COc1ccc(/C=C/C(O)=C2/C(=O)N(C)C3(C)CC2c2ccccc2O3)cc1 (stereo not drawn) | 0.775% [at 57.5 µM] | – |
| CC(C)NC1CCC(Nc2ccnc3cc(Cl)ccc23)CC1 (stereo not drawn) | – | 15.8 µM (active) |
| O=C(Nc1nc(-c2ccccn2)cs1)Nc1ccc(F)cc1F | – | 11.2 µM (active) |
| CCN(CC)CCNC(=O)c1ccc(NC(=O)c2ccccc2-c2ccc(C(F)(F)F)cc2)cc1 | -22.9% [at 57.5 µM] | – |
| O=c1cc(-c2c(F)c(F)c(F)c(F)c2F)oc2ccccc12 | -23.6% | – |
| C/C(=N\NC(=O)COc1cccc(C)c1)c1ccc2ccccc2c1O | 21.9% [at 57.5 µM] | – |
| O=C(N/N=C\c1ccc([N+](=O)[O-])s1)c1cncc(Br)c1 | – | 10 µM (active) |
| O=[N+]([O-])c1c(Nc2ccccn2)cc(Cl)c2nonc12 | – | 11.2 µM (active) |
| Cc1ccc(Cl)cc1-c1ccc(C=Nc2ccc(N3CCOCC3)cc2)o1 | -12.6% [at 57.5 µM] | – |
| CCCc1cc(NCc2ccccn2)n2nc(C)c(-c3ccccc3)c2n1 | -18.3% | – |
| CCn1c2ccccc2c2cc(NC(=O)COC(=O)C3CCC(=O)N3)ccc21 (stereo not drawn) | -17.1% [at 57.5 µM] | – |
| COc1ccc(NS(=O)(=O)c2ccc(C(=O)Nc3c(C)n(C)n(-c4ccccc4)c3=O)cc2)cc1 | 6.71% | – |
| COc1cccc2c1C(=O)c1c(O)c3c(c(O)c1C2=O)C[C@](O)(C(C)=O)C[C@H]3O[C@@H]1C[C@@H](N)[C@@H](O)[C@@H](C)O1 | – | 0.891 µM (active) |
| Cc1csc2ncnc(NC3CCN(Cc4ccccc4)CC3)c12 | -5.28% [at 57.5 µM] | – |
| CC1(C)Cc2c(c(N3CCOCC3)nc3sc4c(NN)ncnc4c23)CS1 | 23.7% [at 57.5 µM] | – |
| OC(c1cc(-c2cccc(Cl)c2)nc2ccccc12)C1CCCCN1 (stereo not drawn) | – | 17.8 µM (active) |
| CC1CCC(CN2C(Nc3ccccc3)=NC[C@@H]2Cc2ccccc2)CC1 (stereo partly drawn) | -22.9% [at 57.5 µM] | – |
| O=c1c2c(nc3c(-c4cccc(Br)c4)c[nH]n13)CCCC2 | – | 10 µM (active) |
| Cc1cccc(N2CCN(S(=O)(=O)c3ccc4c(c3)C(C)(C)C(=O)N4C)CC2)c1C | 6.54% [at 57.5 µM] | – |
| COc1ccc(Br)cc1C(=O)NC(=S)Nc1ccc(CN2CCOCC2)cc1 | -23.8% [at 57.5 µM] | – |
| OCCN1CCN(Cc2cc(Cl)c3cccnc3c2O)CC1 | -25.4% [at 57.5 µM] | – |
| Cc1cc(C)c2nc(N(CCCN(C)C)C(=O)c3ccc4c(c3)OCCO4)sc2c1 | – | 31.6 µM (active) |
| Cc1cccc(/C=N/NC(=O)c2cccc(Cl)c2)n1 | -7.6% | – |

| Structure (SMILES) | activity change, negative = cytotoxicity | Potency |
| --- | --- | --- |
| COc1cccc(CN2CCC2(C)C(=O)Nc2cccc3cccnc23)c1OC (stereo not drawn) | -16.4% | – |
| CN(C)c1ccc(C(=O)N/N=C/c2cc(Br)cc(Br)c2O)cc1 | 5.98% | – |
| c1ccc(CNc2nc(-c3ccccn3)nc3ccccc23)cc1 | – | 7.94 µM (active) |
| Cc1c(OCC(=O)NC2CC(C)(C)NC(C)(C)C2)ccc2c1oc(=O)c1ccccc12 | -15.9% | – |
| O=C1CCCC(O)=C1C=NCc1ccccc1 | 6.84% | – |
| O=C(Nc1ccc(NC(=O)c2ccc(Cl)cc2Cl)cc1)c1cccs1 | -25.7% [at 57.5 µM] | – |
| c1ccc(-c2sc3ccccc3c2-c2ccc(OCCN3CCCC3)cc2)cc1 | – | 35.5 µM (active) |
| Cn1nnnc1Sc1ncnc2scc(-c3cccs3)c12 | – | 8.91 µM (active) |
| Cc1cc(NC(=O)CSc2nccn2-c2cccc(C)c2C)no1 | -8.06% | – |
| CC(C)=C1SC(N2CCN(c3ccc(C)c(Cl)c3)CC2)=NC1=O | -9.92% | – |
| NNC(=O)/C(=N/Nc1ccccc1)S(=O)(=O)c1ccc(Cl)cc1 | – | 10 µM (active) |
| O=C(Nc1cccc2ccccc12)OC1C=CS(=O)(=O)C1 (stereo not drawn) | -14.6% | – |
| Cc1ccc(NC(=O)C2CCN(S(=O)(=O)c3ccc(N4CCCC4=O)cc3)CC2)cc1Cl | -0.54% | – |
| Cc1ccc(NC(=O)COc2ccc(/C=C3/SC(=Nc4ccccc4)N(Cc4cccnc4)C3=O)cc2)cc1 | – | 17.8 µM (active) |
| Cc1cc(C)c(C(=O)/C=C/c2ccc(C(C)C)cc2)c(=O)[nH]1 | – | 17.8 µM (active) |
| COc1ccc(C)cc1Nc1nc(C)nc2sc(C)cc12 | -16.3% | – |
| COc1cccc(CN(C)C(=O)c2ccc(OCC(=O)Nc3cccc(C(F)(F)F)c3)c(OC)c2)c1 | – | 17.8 µM (active) |
| OCCNc1c2ccccc2nc2ccccc12 | 24.1% [at 57.5 µM] | – |
| CCCC(=O)OC/C(O)=C(\C#N)c1nc2ccccc2[nH]1 | -7.86% | – |
| Cc1ccc2nc3cc([N+](=O)[O-])cc([N+](=O)[O-])c3cc2c1 | – | 11.2 µM (active) |
| NC(=S)n1[nH]c(-c2ccc([N+](=O)[O-])cc2)c(N=Nc2cccc(Cl)c2)c1=O | – | 14.1 µM (active) |
| S=C(NCc1ccc(Cl)cc1Cl)NC1CCCCC1 | -26.8% | – |
| O=C(NCc1cc(C(F)(F)F)ccc1Cl)c1cccc2c1C(=O)c1ccc(N3CCOCC3)cc1S2(=O)=O | -8.41% | – |
| COc1cc(OC)c(OC)cc1/C=C1\CC(C)C/C(=C\c2cc(OC)c(OC)cc2OC)C1=O (stereo not drawn) | -29.6% [at 57.5 µM] | – |
| Cc1cc(/C=N/n2c(COc3ccccc3)nc3ccccc3c2=O)c(O)c([N+](=O)[O-])c1 | – | 12.6 µM (active) |
